A short description of the assay: growth inhibition of WT strain, primary screen, mitochondrial fusion inhibitor project, WT and mutant strains, chemical genetic (AID 1362). The conditions noted are these: mitochondrial fusion phenotypic screen, at 10 µM.
The mark [1] stands for this setting: WT strain, growth inhibition, stronger effect = higher value.

56 compounds from PubChem BioAssay AID1362 (SRMLSC, 2008) can be followed below.

Among all 190,000 compounds or so, about 4,000 (2.1%) were called active. Cut-off read from the data, not from the text of the source: active = inhibition above about 58%; inactive = the rest, inconclusive results apart; tested in S. cerevisiae. For the sample, actives were picked, then their nearest neighbours and some compounds at random.

As to `COc1ccc(-c2cc(-c3ccc(N)cc3)nc(N)c2C#N)cc1OC`, the inhibition (as a rule, the change of the read-out against control, counted positive when it falls) reads like this: under setting [1], 42.1% (inactive); (mutant strain inhibition) -0.07%.
For `CN(C)C=NC(=O)c1cccn1-c1ncc(C(F)(F)F)cc1Cl`, in that order: 17.4% (inactive) and -2.64%.
For `CCn1c(-c2ccncc2)n[nH]c1=S`, in that order: 5.96% (inactive) and 13.5%.
Regarding `COc1cccc(N(Cc2nnc3n2CCCCC3)C(=O)Nc2ccccc2F)c1`, the inhibition by setting is: under setting [1], 9.35% (inactive); (mutant strain inhibition) 6.31%.
The like results for `Cc1noc(C)c1CSCC(=O)Nc1nc2ccc(Oc3ccccc3)cc2s1` were, in that order, 71.3% (active) and 34.8%.
Take `COc1ccccc1CNC(=O)C1Cc2ccccc2C(=O)O1` (configuration not stated): the inhibition is -29.6% (inactive) under setting [1] and -2% (mutant strain inhibition).
The like results for `COc1ccccc1CNC(=O)CNC(=O)c1cn(-c2ccccc2OC)c(=O)c2ccccc12` were, in that order, -8.54% (inactive) and 3.48%.
For the compound `COc1ccc(OC)c(NC(=O)CN2CCN(C(=O)c3ccco3)CC2)c1`, the inhibition by setting is: under setting [1], -14.9% (inactive); (mutant strain inhibition) -24.9%.
For `COCCN(C(=O)c1ccccc1F)c1c(N)n(Cc2ccccc2)c(=O)[nH]c1=O`, in that order: 4.27% (inactive) and 0.13%.
For `COc1cc(/C=N/O)cc(Br)c1OS(=O)(=O)c1ccc(C)cc1`, in that order: 71.3% (active) and 30.6%.
For `O=C(Nc1nnc(SCc2ccc(Cl)cc2Cl)s1)C1COc2ccccc2O1` (configuration not stated), in that order: 56.1% (inactive) and 17.9%.
`C=CCNC(=S)NNC(=O)COc1c(Cl)cc(Cl)cc1Cl`: the inhibition was 67.1% (active) under setting [1] and 29.7% (mutant strain inhibition).
For `Cc1occc1C(=O)N1CCCc2ccccc21`, in that order: -3.43% (inactive) and -8.66%.
The like results for `Cc1cc(C)cc(OCC(=O)NCc2cc(C)nc3ccccc23)c1` were, in that order, -2.23% (inactive) and 3.06%.
For `COc1ccc(OC)c(C(=O)c2coc3ccc(O)c(CN4CCOCC4)c23)c1`, in that order: 7.31% (inactive) and -1.21%.
Turning to `COc1ccc(NC(=O)COC(=O)CNC(=O)C2CCCCC2)cc1`, the inhibition under setting [1] is -11.9% (inactive) and the inhibition (mutant strain inhibition) was 12.1%.
The like results for `CC(Sc1nc2ccccc2c(=O)n1Cc1ccco1)C(=O)c1ccccc1` (configuration not stated) were, in that order, 69.4% (active) and 31.3%.
For `Cc1ccc(Cl)cc1NC(=S)N(CCN(C)C)Cc1cccs1`, in that order: 3.98% (inactive) and 13.3%.
For `Cc1ccc(Nc2ccc(C(N)=O)cc2[N+](=O)[O-])cc1`, in that order: 2.16% (inactive) and -8.75%.
Take `Cc1onc(-c2ccccc2)c1C(=O)NNC(=S)NC(=O)c1ccc(F)cc1`: the inhibition reads like this: under setting [1], 14.1% (inactive); (mutant strain inhibition) -24.2%.
For `COc1ccc(CN2CN(C3CCCC3)CSC2=S)cc1`, in that order: -12.1% (inactive) and -26.6%.
The like results for `COc1ccc(OC)c2c(N)c(C#N)c(C(F)(F)C(F)(F)F)nc12` were, in that order, 61.3% (active) and -8.43%.
The like results for `O=C(NCCOc1ccccc1)c1ccccc1` were, in that order, 3.33% (inactive) and 5.23%.
For the compound `C=CCn1c(-c2ccc3[nH]c(C)c(C)c3c2)n[nH]c1=S`, the inhibition by setting is: under setting [1], 9.01% (inactive); (mutant strain inhibition) 0.81%.
The like results for `CN(C)S(=O)(=O)c1cccc(C(=O)Nc2cccnc2)c1` were, in that order, -9.84% (inactive) and 2.94%.
For `COc1ccc(-c2cc(C3CCN(c4ncccc4[N+](=O)[O-])CC3)[nH]n2)cc1`, in that order: 72.2% (active) and 40.6%.
The like results for `O=C(Nc1ccc(Cl)cn1)c1ccc2c(c1)OCCO2` were, in that order, 27.3% (inactive) and 29%.
Regarding `COC(=O)C1=C(C)N(C)C(=S)NC1c1cc(OC)ccc1OC` (configuration not stated), the inhibition reads like this: under setting [1], 4.73% (inactive); (mutant strain inhibition) 3.84%.
The like results for `O=C(Nc1ccc(F)cc1)N1CCCC(c2nc3c(nnn3Cc3ccccc3Cl)c(=O)[nH]2)C1` (configuration not stated) were, in that order, -0.5% (inactive) and 17.4%.
For `CCC(C)(C)n1nnnc1C(c1cccs1)N1CCN(Cc2ccccc2)CC1` (configuration not stated), in that order: 10.3% (inactive) and 21.9%.
For `Cc1ccc(-n2nc3c(c2NC(=O)c2ccc4c(c2)OCO4)CSC3)c(C)c1`, in that order: 84% (active) and 3.65%.
On to `C=CCn1c(SCc2nnc(-c3ccccc3)o2)nnc1C(O)c1ccccc1` (configuration not stated), for which the inhibition is, setting by setting: under setting [1], -11.7% (inactive); (mutant strain inhibition) -5.65%.
For `Cc1cccc(NC(=S)NCCc2ccc(F)cc2)c1C`, in that order: 74.7% (active) and 64.6%.
For `Cc1nn(C)cc1/C=N/NC(=O)c1sc2ccccc2c1Cl`, in that order: -10.9% (inactive) and 2.17%.
For `COc1ccc(N2CCN(C(=O)COc3ccc4c(C)cc(=O)oc4c3)CC2)cc1`, in that order: -1.11% (inactive) and -11.1%.
Consider `COc1ccccc1CCNC(=O)CSc1nnc2ccc(-c3cccnc3)nn12`, for which the inhibition reads like this: under setting [1], -7.72% (inactive); (mutant strain inhibition) 2.87%.
For `Cc1ccc(CN(Cc2cccnc2)C(=S)Nc2cccc(Cl)c2C)cc1`, in that order: 73.9% (active) and 36.3%.
For `CCCCCNC(=O)c1cccnc1SCC(=O)Nc1ccccc1OC`, in that order: -6.44% (inactive) and -24%.
For `Cc1ccc(NC(=S)NC2CCCC2)cc1`, in that order: 1.79% (inactive) and -5.24%.
In the case of `C=CCn1c(=NC(=O)c2cccs2)sc2cc(NC(C)=O)ccc21`, the inhibition by setting is: under setting [1], -0.58% (inactive); (mutant strain inhibition) 5.07%.
Take `O=C(CC1C(=O)NCCN1Cc1ccc(-c2ccccc2)cc1)NCC1CCOCC1` (configuration not stated): the inhibition under setting [1] was -14.8% (inactive) and the inhibition (mutant strain inhibition) is -10.2%.
The like results for `CC(C)C(=O)Nc1oc(-c2ccccc2)cc1C#N` were, in that order, 8.16% (inactive) and -3.13%.
Consider `Cc1nnc(SCC(=O)NCc2ccccc2)s1`, for which the inhibition is, setting by setting: under setting [1], 9.71% (inactive); (mutant strain inhibition) 1.45%.
For `COc1c(F)c(F)c(C(=O)O)c(Nc2ccccc2C)c1F`, in that order: 74.2% (active) and 15.4%.
Turning to `CN1CCN(S(=O)(=O)c2cccc(C(=O)N3CCc4ccccc43)c2)CC1`, the inhibition runs as follows: under setting [1], -3.09% (inactive); (mutant strain inhibition) -6.02%.
For `CCCCN(CC)CCNC(=O)CCNC(=O)Cn1ccc2ccccc2c1=O`, in that order: -12.2% (inactive) and 5.97%.
In the case of `COc1ccc(CS(=O)/C(Cl)=C(/Cl)C(=O)Nc2ccc(OC)nc2)cc1` (configuration not stated), the inhibition reads like this: under setting [1], 80% (inactive); (mutant strain inhibition) 83.5%.
For `COc1ccc(Br)cc1CN(C)CC(=O)Nc1cc([N+](=O)[O-])ccc1OC`, in that order: -3.27% (inactive) and 14%.
The like results for `CCCc1noc2c1/C(=N\O)CCC2` were, in that order, -2.57% (inactive) and -4.14%.
As for `COC(=O)CCNC(=O)c1ccc2[nH]c(C)c(C)c2c1`, the inhibition is, setting by setting: under setting [1], 3.23% (inactive); (mutant strain inhibition) -1.22%.
For `Cc1ccc2nsnc2c1S(=O)(=O)N1CCCC1C(=O)O` (configuration not stated), in that order: 2.57% (inactive) and -0.55%.
For `COC(=O)CNC(=O)c1ccc(OC2CCN(C(=O)C3CC3)CC2)cc1`, in that order: 1.17% (inactive) and 10.2%.
The like results for `CS(=O)(=O)N(CC(=O)NC1CCCC1)Cc1ccc(F)cc1` were, in that order, 1.23% (inactive) and -0.09%.
On to `Cc1ccc(C2CCN(C(=S)Nc3cccc(Cl)c3)C2)cc1` (configuration not stated), for which the inhibition under setting [1] was 74.3% (active) and the inhibition (mutant strain inhibition) is 55%.
For `CN1CCN(CCNC(=O)Nc2ccc([N+](=O)[O-])cc2)CC1`, the inhibition by setting is: under setting [1], 22.2% (inactive); (mutant strain inhibition) 0.87%.
In the case of `CN(C)CCCNC(=S)NCc1ccc(Cl)cc1`, the inhibition under setting [1] is -0.46% (inactive) and the inhibition (mutant strain inhibition) was 2.88%.
